Data taken from PubChem BioAssay (EPA / NIEHS).
Several values for one entry are separate records, joined by “and”; a condition that tells them apart may be missing. Identical values can stand only once. Some compounds were tested as several samples or in several runs, with calls that do not always agree. Activity calls are given as the source filed them. How the source made its calls: active means hit-call score of the fitted dose curve at least 0.9, where 1 is the maximum; inactive means score below 0.9.

Read-out: Urokinase-type plasminogen activator receptor (uPAR), PLAUR (gene 5329)
Test: BSK_4H_uPAR: BioMAP Diversity Plus: 4H Assay for Urokinase-type plasminogen activator receptor (uPAR) Biomarker Activity (AID 2283030)
Settings: primary human endothelial cells (HUVEC); actives raise or lower the signal
Experimental: BSK_4H is a cell-based, multiplexed-readout assay that uses umbilical vein endothelium, a human vascular primary cell, with measurements taken at 24 hours after chemical dosing in a 96-well plate.BSK_4HAR is an assay component measured in the BSK_4H assay. It measures uPAR antibody related to regulation of gene expression using ELISA technology.Data from the assay component BSK_4HAR was analyzed into 1 assay endpoint. This assay endpoint, BSK_4HAR, was analyzed with bidirectional fitting relative to DMSO as the negative control and baseline of activity. Using a type of binding reporter, gain or loss-of-signal activity can be used to understand changes in the signaling as they relate to the gene PLAUR. Furthermore, this assay endpoint can be referred to as a primary readout, because this assay has produced multiple assay endpoints where this one serves a signaling function. To generalize the intended target to other relatable targets, this assay endpoint is annotated to the cytokine intended target family, where the subfamily is plasmogen activator.
The levels of cell surface (or secreted, indicated by the prefix "s") biomarker endpoints were measured by ELISA. Overt cytotoxicity to cells in confluent adherent cultures (all systems other than the BT system) was assessed by measuring total protein levels using sulforhodamine B (SRB) staining in parallel cultures at the time of biomarker measurements, indicated as SRB endpoints. For proliferation assays for adherent cell types, individual cell types are cultured at sub-confluence and relative cell numbers quantified by SRB staining at time points optimized for each system (48 h: 3C and CASM3C systems; 72 h: BT and HDF3CGF systems; 96 h: SAg system). SRB was performed by staining cells with 0.1% SRB after fixation with 10% TCA and reading wells at 560 nm.Viability and proliferation of PBMC (T cells) was quantified by Alamar Blue reduction for the SAg and BT systems. For PBMC viability (referred to as PBMC Cytotoxicity within the assay endpoint names), cells were plated (75,000/well in a 96-well plate) and then chemical samples added for 1 h before addition of activators, SEB and TSST-1 (20 ng/mL final concentration each). Cells were incubated for 90 h. Then, Alamar Blue (20 uL/well) (Invitrogen, Cat DAL1100) was added for 6 h, and the plates were read with a fluorescence microplate reader at 546/580 nm (excitation/emission). For PBMC proliferation, cells were plated and activated as above but incubated for only 16 h prior to addition of Alamar Blue. Plates were read after 6 h.

Row | SMILES | outcome | AC50
1 | CCCCC(CC)COC(=O)C=Cc1ccc(OC)cc1 (centres undefined) | inactive | 
2 | COc1ccc(C(=O)c2ccccc2O)c(O)c1 | inactive | 10.2 µM (active)
3 | C1CN(CCOCCN2CCOCC2)CCO1 | inactive | 
4 | COc1cc(CNC(=O)CCCC/C=C/C(C)C)ccc1O | inactive | 
5 | CC[N+](CC)(CC(=O)Nc1c(C)cccc1C)Cc1ccccc1 (tested in a mixture with another compound) | inactive | 
6 | CN(C)Cc1cc(C(C)(C)C)c(O)c(C(C)(C)C)c1 | inactive | 
7 | CCCCCCCCCCC1CO1 (centres undefined) |  | 30.1 µM (active)
8 | O=[N+]([O-])c1cc(S(=O)(=O)Nc2ccccc2)ccc1Nc1ccccc1 | inactive | 33.5 µM (active)
9 | CC[N+](CC)(CC(=O)Nc1c(C)cccc1C)Cc1ccccc1 | inactive | 
10 | CC(C)C1OCCN1CCOC(=O)NCCCCCCNC(=O)OCCN1CCOC1C(C)C (centres undefined) | inactive | 
11 | CCCCCCC(O)CCCCCCCCCCC(=O)OC (centres undefined) | inactive | 
12 | COc1ccccc1Oc1c(NS(=O)(=O)c2ccc(C(C)(C)C)cc2)nc(-c2ncccn2)nc1OCCO | inactive | 
13 | Sc1nc2ccccc2s1 | inactive | 
14 | O=C(C(=O)c1ccccc1)c1ccccc1 | inactive | 
15 | CN(C)CCC(c1ccc(Cl)cc1)c1ccccn1 (centres undefined) | inactive | 
16 | OC(C(F)(F)F)(C(F)(F)F)C(O)(C(F)(F)F)C(F)(F)F |  | 12.7 µM (active) and 15.4 µM (active)
17 | Cc1cc(-n2nc3ccc(Cl)cc3n2)c(O)c(C(C)(C)C)c1 |  | 1.37 µM (active)
18 | COC(=O)/C=C\C(=O)OC | inactive | 
19 | CN(C)c1ccc(C(c2ccccc2)c2ccc(N(C)C)cc2)cc1 | inactive | 
20 | Cc1c(C(N)=O)cc([N+](=O)[O-])cc1[N+](=O)[O-] | inactive | 
21 | Cc1cccnc1 | inactive | 
22 | CC(C)CC(=O)CC(C)CC(C)C (centres undefined) |  | 30.9 µM (active)
23 | CCCCCCCCCC/C=C/C1CC(=O)OC1=O (centres undefined) | inactive | 
24 | CCCCCCCCCCCCCCCCCC[N+](C)(C)C | inactive | 
25 | CCC(C)=NO | inactive | 
26 | Oc1cccc2ccccc12 | inactive | 
27 | CCC[Si](OC(C)=O)(OC(C)=O)OC(C)=O | inactive | 
